# Assay results: PMC7862700, “An all-to-all approach to the identification of sequence-specific readers for epigenetic DNA modifications on cytosine”
# Columns and labels:
# Assay in all cases: DAPPL (digital affinity profiling via proximity ligation, sequencing); 10 mM Tris-HCl pH 7.5, 50 mM NaCl, 1 mM DTT, 4% glycerol, room temperature, 30 min; GST-TFs on glutathione beads, 16-mer random dsDNA library, 0.1% formaldehyde crosslink after washing; high values mean tight binding
# Details in all cases: protein: recombinant; tags: N-terminal GST; dsDNA, one strand shown
# ERF = target: T1, ERF (Homo sapiens, UniProt P50548 1-548)
# T1 sequence: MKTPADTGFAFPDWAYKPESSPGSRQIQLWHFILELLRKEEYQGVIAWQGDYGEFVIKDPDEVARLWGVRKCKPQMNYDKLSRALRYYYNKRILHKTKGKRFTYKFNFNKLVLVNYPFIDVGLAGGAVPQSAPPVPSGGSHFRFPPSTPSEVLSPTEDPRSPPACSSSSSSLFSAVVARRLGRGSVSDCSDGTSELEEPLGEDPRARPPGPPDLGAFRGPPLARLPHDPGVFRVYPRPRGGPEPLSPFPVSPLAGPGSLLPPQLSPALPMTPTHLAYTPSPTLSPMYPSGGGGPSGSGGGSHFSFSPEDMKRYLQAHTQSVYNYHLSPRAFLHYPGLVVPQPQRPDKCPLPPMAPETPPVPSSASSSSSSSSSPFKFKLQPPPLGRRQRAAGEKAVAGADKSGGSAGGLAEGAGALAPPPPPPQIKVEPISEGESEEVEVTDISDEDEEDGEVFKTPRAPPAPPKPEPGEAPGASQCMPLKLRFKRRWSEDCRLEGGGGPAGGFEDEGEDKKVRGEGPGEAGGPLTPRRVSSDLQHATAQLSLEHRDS
# Summary of the method: (§1)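 Binding signal is defined as a hexamer's read frequency for one factor over its frequency for the tag-only sample. To obtain reads, GST-fused human transcription factors were expressed in yeast, captured on glutathione beads, barcoded with DNA and pooled with that sample. Pools met 200 nmole of a 16-mer random double-stranded DNA library in Tris/NaCl/DTT/glycerol buffer for 30 min at room temperature before washing, 0.1% formaldehyde crosslinking, proximity ligation (BsaI/T4 ligase, 1 h, 37 °C), PCR and Illumina NextSeq500 sequencing.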
# ETV3L = target: T2, ETV3L (Homo sapiens, UniProt Q6ZN32 1-361)
# T2 sequence: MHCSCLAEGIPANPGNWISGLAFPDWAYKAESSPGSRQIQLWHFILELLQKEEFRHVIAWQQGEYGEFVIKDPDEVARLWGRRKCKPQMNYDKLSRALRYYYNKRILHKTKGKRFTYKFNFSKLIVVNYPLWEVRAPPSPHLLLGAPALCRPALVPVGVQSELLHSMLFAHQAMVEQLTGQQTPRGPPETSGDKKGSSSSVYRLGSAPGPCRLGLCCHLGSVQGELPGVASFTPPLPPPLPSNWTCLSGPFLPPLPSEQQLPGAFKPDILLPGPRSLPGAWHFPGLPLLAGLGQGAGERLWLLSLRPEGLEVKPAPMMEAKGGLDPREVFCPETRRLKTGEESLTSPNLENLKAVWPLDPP
# Summary of the method: as §1
# ETS2 = target: T3, ETS2 (Homo sapiens, UniProt P15036 1-469)
# T3 sequence: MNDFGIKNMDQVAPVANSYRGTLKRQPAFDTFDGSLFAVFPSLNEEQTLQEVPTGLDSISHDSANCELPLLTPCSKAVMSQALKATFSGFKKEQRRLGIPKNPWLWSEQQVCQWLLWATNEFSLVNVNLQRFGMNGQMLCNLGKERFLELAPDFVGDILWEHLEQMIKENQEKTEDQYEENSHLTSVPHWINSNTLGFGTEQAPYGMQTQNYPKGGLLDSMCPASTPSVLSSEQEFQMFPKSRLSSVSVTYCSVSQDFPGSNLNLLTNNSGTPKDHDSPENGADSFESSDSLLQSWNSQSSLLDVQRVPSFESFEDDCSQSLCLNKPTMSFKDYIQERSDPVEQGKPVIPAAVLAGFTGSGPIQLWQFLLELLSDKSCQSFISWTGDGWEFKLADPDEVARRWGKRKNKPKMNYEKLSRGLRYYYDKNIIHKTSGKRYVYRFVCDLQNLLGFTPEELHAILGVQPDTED
# Summary of the method: as §1
# SPDEF = target: T4, SPDEF (Homo sapiens, UniProt O95238 1-335)
# T4 sequence: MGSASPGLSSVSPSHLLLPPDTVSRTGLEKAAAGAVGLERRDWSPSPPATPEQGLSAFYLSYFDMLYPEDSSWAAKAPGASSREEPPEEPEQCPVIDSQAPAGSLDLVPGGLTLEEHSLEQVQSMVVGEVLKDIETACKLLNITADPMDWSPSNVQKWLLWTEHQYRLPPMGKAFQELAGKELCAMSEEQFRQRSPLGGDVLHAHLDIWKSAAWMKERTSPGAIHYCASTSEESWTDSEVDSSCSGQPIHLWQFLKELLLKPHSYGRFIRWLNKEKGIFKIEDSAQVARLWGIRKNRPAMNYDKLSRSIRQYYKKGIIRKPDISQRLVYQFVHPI
# Summary of the method: as §1
# ETV7 = target: T5, ETV7 (Homo sapiens, UniProt Q9Y603 1-341)
# T5 sequence: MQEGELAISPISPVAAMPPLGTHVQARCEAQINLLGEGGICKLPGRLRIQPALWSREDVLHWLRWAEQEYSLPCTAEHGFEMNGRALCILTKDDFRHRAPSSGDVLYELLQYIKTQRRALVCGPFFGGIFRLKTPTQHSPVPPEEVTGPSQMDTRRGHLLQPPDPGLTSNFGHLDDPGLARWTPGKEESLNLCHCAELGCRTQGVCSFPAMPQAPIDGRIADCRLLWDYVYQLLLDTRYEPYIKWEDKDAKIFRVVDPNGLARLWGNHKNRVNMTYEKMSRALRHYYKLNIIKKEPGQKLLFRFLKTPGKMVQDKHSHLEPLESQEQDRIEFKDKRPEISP
# Summary of the method: as §1
# ELF5 = target: T6, ELF5 (Homo sapiens, UniProt Q9UKW6-2 1-255)
# T6 sequence: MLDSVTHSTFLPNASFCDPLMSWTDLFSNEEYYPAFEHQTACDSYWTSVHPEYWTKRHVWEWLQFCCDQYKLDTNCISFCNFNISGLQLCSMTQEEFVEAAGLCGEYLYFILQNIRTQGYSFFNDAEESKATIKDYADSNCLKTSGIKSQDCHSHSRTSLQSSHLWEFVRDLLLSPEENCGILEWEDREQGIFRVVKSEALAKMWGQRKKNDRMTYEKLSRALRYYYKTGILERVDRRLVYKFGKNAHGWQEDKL
# Summary of the method: as §1
# ETV3 = target: T7, ETV3 (Homo sapiens, UniProt P41162-2 1-143)
# T7 sequence: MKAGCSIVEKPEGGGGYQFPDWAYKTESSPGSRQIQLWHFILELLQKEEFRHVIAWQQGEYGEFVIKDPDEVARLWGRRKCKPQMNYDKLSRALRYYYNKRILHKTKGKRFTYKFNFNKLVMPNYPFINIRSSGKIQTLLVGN
# Summary of the method: as §1
# ETV6 = ETV6 (Homo sapiens, UniProt P41212 1-452)
# ETV6, sequence (P41212 whole entry): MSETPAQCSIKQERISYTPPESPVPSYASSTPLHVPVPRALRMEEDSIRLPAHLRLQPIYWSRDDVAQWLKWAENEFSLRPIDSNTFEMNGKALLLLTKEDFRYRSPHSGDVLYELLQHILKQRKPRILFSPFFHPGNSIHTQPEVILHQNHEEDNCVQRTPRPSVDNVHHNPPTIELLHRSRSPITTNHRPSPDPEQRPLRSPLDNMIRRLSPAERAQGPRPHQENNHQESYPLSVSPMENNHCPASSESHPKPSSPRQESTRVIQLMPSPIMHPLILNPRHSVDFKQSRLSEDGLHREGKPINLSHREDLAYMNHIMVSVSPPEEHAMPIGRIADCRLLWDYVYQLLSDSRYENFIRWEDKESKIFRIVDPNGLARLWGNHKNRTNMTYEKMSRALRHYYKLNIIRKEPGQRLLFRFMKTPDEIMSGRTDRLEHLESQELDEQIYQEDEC
# Summary of the method: as §1
Sequence,binding signal (ERF),binding signal (ETV3L),binding signal (ETS2),binding signal (SPDEF),binding signal (ETV7),binding signal (ELF5),binding signal (ETV3),binding signal (ETV6)
CACTCT,"1.37 fold enrichment (6-mer frequency, TF over GST control)","1.29 fold enrichment (6-mer frequency, TF over GST control)","1.27 fold enrichment (6-mer frequency, TF over GST control)","1.14 fold enrichment (6-mer frequency, TF over GST control)","1.19 fold enrichment (6-mer frequency, TF over GST control)","1.18 fold enrichment (6-mer frequency, TF over GST control)","1.43 fold enrichment (6-mer frequency, TF over GST control)","1.23 fold enrichment (6-mer frequency, TF over GST control)"
ATAATT,"1.33 fold enrichment (6-mer frequency, TF over GST control)","1.4 fold enrichment (6-mer frequency, TF over GST control)","1.31 fold enrichment (6-mer frequency, TF over GST control)","1.23 fold enrichment (6-mer frequency, TF over GST control)","1.31 fold enrichment (6-mer frequency, TF over GST control)","1.31 fold enrichment (6-mer frequency, TF over GST control)","1.32 fold enrichment (6-mer frequency, TF over GST control)","1.45 fold enrichment (6-mer frequency, TF over GST control)"
CAAACT,"1.23 fold enrichment (6-mer frequency, TF over GST control)","1.14 fold enrichment (6-mer frequency, TF over GST control)","1.21 fold enrichment (6-mer frequency, TF over GST control)","1.16 fold enrichment (6-mer frequency, TF over GST control)","1.15 fold enrichment (6-mer frequency, TF over GST control)","1.18 fold enrichment (6-mer frequency, TF over GST control)","1.13 fold enrichment (6-mer frequency, TF over GST control)","1.21 fold enrichment (6-mer frequency, TF over GST control)"
CCTACC,"1.37 fold enrichment (6-mer frequency, TF over GST control)","1.37 fold enrichment (6-mer frequency, TF over GST control)","1.36 fold enrichment (6-mer frequency, TF over GST control)","1.35 fold enrichment (6-mer frequency, TF over GST control)","1.21 fold enrichment (6-mer frequency, TF over GST control)","1.44 fold enrichment (6-mer frequency, TF over GST control)","1.35 fold enrichment (6-mer frequency, TF over GST control)","1.32 fold enrichment (6-mer frequency, TF over GST control)"
TTTACG,"1.22 fold enrichment (6-mer frequency, TF over GST control)","1.31 fold enrichment (6-mer frequency, TF over GST control)","1.29 fold enrichment (6-mer frequency, TF over GST control)","1.26 fold enrichment (6-mer frequency, TF over GST control)","1.25 fold enrichment (6-mer frequency, TF over GST control)","1.32 fold enrichment (6-mer frequency, TF over GST control)","1.19 fold enrichment (6-mer frequency, TF over GST control)","1.27 fold enrichment (6-mer frequency, TF over GST control)"
GGAACT,"1.48 fold enrichment (6-mer frequency, TF over GST control)","1.71 fold enrichment (6-mer frequency, TF over GST control)","1.88 fold enrichment (6-mer frequency, TF over GST control)","1.94 fold enrichment (6-mer frequency, TF over GST control)","1.56 fold enrichment (6-mer frequency, TF over GST control)","2.25 fold enrichment (6-mer frequency, TF over GST control)","1.93 fold enrichment (6-mer frequency, TF over GST control)","1.84 fold enrichment (6-mer frequency, TF over GST control)"
ACCCCG,"1.26 fold enrichment (6-mer frequency, TF over GST control)","1.33 fold enrichment (6-mer frequency, TF over GST control)","1.25 fold enrichment (6-mer frequency, TF over GST control)","1.15 fold enrichment (6-mer frequency, TF over GST control)","1.02 fold enrichment (6-mer frequency, TF over GST control)","1.21 fold enrichment (6-mer frequency, TF over GST control)","1.11 fold enrichment (6-mer frequency, TF over GST control)","1.16 fold enrichment (6-mer frequency, TF over GST control)"
TCCCCA,"1.32 fold enrichment (6-mer frequency, TF over GST control)","1.41 fold enrichment (6-mer frequency, TF over GST control)","1.38 fold enrichment (6-mer frequency, TF over GST control)","1.3 fold enrichment (6-mer frequency, TF over GST control)","1.12 fold enrichment (6-mer frequency, TF over GST control)","1.46 fold enrichment (6-mer frequency, TF over GST control)","1.36 fold enrichment (6-mer frequency, TF over GST control)","1.26 fold enrichment (6-mer frequency, TF over GST control)"
